# Experimental data taken from PubChem BioAssay (NCATS).
# Unmarked numbers belong to inactive results. Inconclusive results are not listed. Where a call stands in place of a potency, no number is given. The source made the active and inactive calls. Unless noted, calls follow the shape of the dose curve; as a rule, active = well fitted curve in the direction sought with a large enough effect; inconclusive = small, poorly fitted or top-dose-only effect, or another doubt; inactive = no such curve, though single readings can be large; an effect the other way counts as inactive or inconclusive.
# Columns and labels:
# [1] = molecular target: Methanococcus maripaludis chaperonin (MmCpn) (UniProt Q6LX38); assay: High-Throughput Screening for Modulators of Cytosolic Chaperonin Activity: MmCpn Primary Screen (AID 488978); details: Purified MmCpn ATPase activity, ADP HTRF detection, 10 min; series mostly up to 76.9 µM;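 also: 50 nM MmCpn enzyme hydrolysing 30 µM ATP at 37 °C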
# In short: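 ATPase activity of 50 nM MmCpn was assayed with 30 uM ATP, 10 minutes at 37C, after a 5 min compound preincubation at room temperature. ADP production was read as HTRF emission at 590 and 665 nm.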
# [2] = molecular target: D(1A) dopamine receptor (Homo sapiens) (UniProt P21728); assay: HTS Assay for Allosteric Agonists of the Human D1 Dopamine Receptor: Primary Screen for Agonists (AID 488981); details: Inducible HEK293 T-REx D1 cells, calcium-flux fluorescence, 180 s kinetic; series mostly up to 41.8 µM
# In short: (§1)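 Tetracycline-induced HEK293 T-REx cells force-coupled to calcium signalling were incubated overnight at 30 C and dye-loaded at room temperature. Calcium flux over 180 s after compound addition flagged agonists; a further 180 s read after EC20 dopamine flagged potentiators.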
# [3] = molecular target: D(1A) dopamine receptor (Homo sapiens) (UniProt P21728); assay: HTS Assay for Allosteric Agonists of the Human D1 Dopamine Receptor: Primary Screen for Potentiators (AID 488982); details: HEK293 T-REx D1 inducible cells, calcium flux, kinetic fluorescence; series mostly up to 8.37 µM
# In short: as §1
# [4] = molecular target: D(1A) dopamine receptor (Homo sapiens) (UniProt P21728); assay: HTS Assay for Allosteric Agonists of the Human D1 Dopamine Receptor: Primary Screen for Antagonists (AID 488983); details: D1 receptor cell assay, antagonist mode, qHTS titration; series mostly up to 41.8 µM;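 also: calcium flux response to an EC80 dopamine challenge measured with no-wash dye; nearly all actives have a fitted effect of over 65% in size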
# In short: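 Tetracycline-induced HEK293 T-REx D1 line, force-coupled to calcium flux, read with no-wash calcium dye. Compound added after 10 s baseline, read 180 s for agonism, then EC80 dopamine added and read a further 180 s.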
# [5] = molecular target: ATPase family AAA domain-containing protein 5 (Homo sapiens) (UniProt Q96QE3); assay: Validation screen for small molecules that inhibit ELG1-dependent DNA repair in human embryonic kidney (HEK293T) cells expressing luciferase-tagged ELG1 (AID 493107); details: HEK293T ELG1-luciferase level, luminescence, 5-fluorouridine co-treatment, 16 h; series mostly up to 46.1 µM;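 also: cells co-treated with the DNA-damaging agent 5-fluorouridine alongside compound; inhibitors lower the ELG1-luciferase luminescence signal; nearly all actives have a fitted effect of over 70% in size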
# In short: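 HEK293T cells expressing luciferase-tagged ELG1, 2,000 per well, treated with 5-fluorouridine plus compound for 16 h at 37 C. ONE-Glo luminescence after 30 min at room temperature reports ELG1 reporter level.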
# [6] = qHTS for Inhibitors of Cell Surface uPA Generation: Validation Assay (AID 493164); details: mouse cells, plasminogen activation; series mostly up to 38.3 µM
# In short: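 RAW 264.7 cells (4000/well) were plated overnight, then exposed for 18 h at 37 C, 5% CO2 to compounds in a 7-point 1:5 titration (2.45 nM–38.3 uM final). Intracellular ATP was read by ATP-Lite luminescence.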
# [7] = molecular target: Peptidyl-prolyl cis-trans isomerase NIMA-interacting 1 (Homo sapiens) (UniProt Q13526); assay: qHTS Validation Assay to Find Inhibitors of Pin1 (AID 504536; active = well fitted inhibition curve with a large enough effect in the polarisation, with a control signal flat, not every such curve was filed as active; the % refers to the polarisation); details: Pin1 fluorescence polarization peptide binding assay; series mostly up to 57.5 µM
# In short: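 Fluorescence polarization competition: compounds (titration) displace HiFluor-488-labeled Pin1-1b peptide from Pin1 (0.3 uM final) in pH 7.5 HEPES buffer with DTT, 10 min at room temperature; %Activity normalized to no-enzyme wells, curves fitted.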
# [8] = molecular target: Phosphoglycerate kinase, glycosomal (Trypanosoma brucei brucei) (UniProt P07378); assay: qHTS Validation Assay to Find Inhibitors of Phosphoglycerate Kinase (AID 504547); details: enzymatic PGK inhibition, coupled luminescence read-out; series mostly up to 57.5 µM
# In short: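 Substrate/PGK mix plus compound; reaction started with GAPDH (100nM final) to form 1,3-BPG; 60 min RT; Kinase-Glo Plus 10 min; luminescence. TEA 100mM pH 7.6, MgCl2 5mM, Tween-20 0.01%.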
# [9] = molecular target: phosphoglycerate mutase (Leishmania major) (UniProt Q4Q090); assay: qHTS Validation Assay to Find Inhibitors of Phosphoglycerate Mutase (AID 504548); details: biochemical enzyme activity; series mostly up to 57.5 µM
# In short: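 Lm PGAM 1.25nM final; 100 mM TEA pH 7.6, 5 mM MgCl2, 0.01% Tween-20; 45 min RT; Kinase-GloPlus, 10 min; end-point luminescence. Enzyme-free wells as negative controls.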
# [10] = molecular target: Ubiquitin carboxyl-terminal hydrolase 1 (Homo sapiens) (UniProt O94782); assay: Inhibitors of USP1/UAF1: Pilot qHTS (AID 504865); details: purified USP1/UAF1, Ub-rhodamine cleavage fluorescence; series mostly up to 114 µM; also: nearly all actives have a fitted effect of over 35% in size; also: potency is read from the fitted curve at half-maximal effect
# In short: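 Deubiquitinase activity followed as kinetic rhodamine fluorescence release from 150 nM Ub-Rho. 1 nM USP1/UAF1 with compound, after 15 min room-temperature preincubation, in HEPES pH 7.8 buffer containing TCEP, EDTA, BSA and Tween-20.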
# [11] = qHTS for Inhibitors of ATXN expression: Validation of Cytotoxic Assay (AID 588349); details: cytotoxicity counter-screen for ATXN expression inhibitors, cell viability; series mostly up to 57.1 µM
# In short: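 HEK293 cells treated with titrated compound for 72 hr at 37 degrees C; viability read as intracellular ATP by CellTiter Glo luminescence.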
# [12] = qHTS for Inhibitors of ATXN expression: Validation (AID 588378); details: cell-based ATXN2 expression reporter assay, luminescence; series mostly up to 57.1 µM; also: nearly all actives have a fitted effect of over 75% in size; also: potency is read from the fitted curve at half-maximal effect
# In short: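 Luciferase luminescence (Bright-Glo) from an ATXN2-FFLuc HEK293 line after 24 h compound exposure at 37 °C, preceded by a CellTiter-Fluor fluorescence viability read. Serial dilutions of a reference ATXN2 inhibitor and a luciferase inhibitor served as controls.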
# [13] = molecular target: ATP-dependent 6-phosphofructokinase (Trypanosoma brucei brucei) (UniProt O15648); assay: qHTS Assay to Find Inhibitors of T. brucei phosphofructokinase: hit validation (AID 492961);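 also: luminescence reports ADP formed as PFK phosphorylates fructose-6-phosphate with ATP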; details: T. brucei PFK, ADP-Glo luminescence; series mostly up to 51.4 µM
# In short: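 Percent activity derived from corrected luminescence, normalized between 0x and 1x enzyme controls, then fitted to concentration-response curves. Conditions: 1.25 nM PFK, 0.1 mM ATP, 0.5 mM F6P, 45 min RT.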
# [14] = molecular target: DNA dC->dU-editing enzyme APOBEC-3G (Homo sapiens) (UniProt Q9HC16); assay: qHTS for inhibitors of Vif-A3G interactions: Validation (AID 588379); details: Vif-A3G protein interaction assay; series mostly up to 46.1 µM
# In short: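 HeLa cells stably expressing Vif and A3G-eYFP, 700 cells/well, incubated overnight at 37 deg C, then exposed to compound overnight at 37 deg C. Inhibition of Vif-mediated degradation read as increased yellow fluorescence (Ex 488/Em 500-530) by laser-scanning cytometry.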
# [15] = molecular target: Transient receptor potential cation channel subfamily V member 1 (Homo sapiens) (UniProt Q8NER1); assay: HTS Assay for Compounds that Act as Enhancers of the Vanilloid Receptor 1 (AID 488979); details: TRPV1-expressing cells, enhancer of channel activity, stimulated with capsaicin at EC20; series mostly up to 41.7 µM
# In short: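 TRPV1-expressing cells loaded with Fluo-8 calcium dye; compounds added and calcium influx read kinetically for 3 min (agonist phase), then capsaicin at EC20 added and read 2 min more for enhancement. Fluorescence ex 480/em 520 nm.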
# [16] = molecular target: Thyrotropin receptor (Homo sapiens) (UniProt P16473); assay: qHTS Assay for Antagonists of the Thyroid Stimulating Hormone Receptor (AID 488980); details: TSHR-expressing cells, cAMP antagonist read-out; series mostly up to 57.5 µM
# In short: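 Inhibition of cAMP raised by EC80 TSH (4 nM final) was read by HTRF, with lysate cAMP competing against cAMP-d2 for cryptate antibody after 30 min at room temperature. The cells were transfected HEK293 held in phosphodiesterase inhibitor RO 20-1724 at 70 uM.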
# [17] = molecular target: Thyrotropin-releasing hormone receptor (Homo sapiens) (UniProt P34981); assay: qHTS for Small Molecule Agonists and Allosteric Enhancers of Human TRH Receptor: Validation Screen for Agonists (AID 493127;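 active = calcium activation more than 3 SD above the typical response in the agonist read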); details: TRH receptor agonist cell assay; at 2 µM; stronger effect = higher value
# In short: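 TRHR cells loaded with fluo-8 calcium dye; FDSS kinetic fluorescence (Ex 480/Em 530) read at 1 s/cycle after 23 nL compound addition. Agonist-mode calcium response recorded before the 10 nM TRH (EC20) addition.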
# [18] = molecular target: Galactokinase (Homo sapiens) (UniProt P51570); assay: qHTS Validation Assay for Inhibitors of Human Galactokinase (GALK) (AID 493189); details: purified human GALK enzyme activity, qHTS 7-point titration; series mostly up to 57.5 µM
# In short: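 Inhibition was measured as remaining ATP, detected by luciferase luminescence after a 1 h room-temperature reaction. Final conditions: 5 nM GALK, 100 uM galactose, 35 uM ATP, pH 8.0 HEPES buffer.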
# [19] = Validation screen for small molecules that induce DNA re-replication in SW480 colon adenocarcinoma cells (AID 504364); details: DNA re-replication phenotype (high-content imaging); series mostly up to 46.1 µM
# In short: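 SW480 cells (250/well) exposed 48 h at 37 C, 5% CO2, then Hoechst-stained 40 min. Nuclear DNA content imaged by fluorescence scanning (405 nm excitation, 500-530 nm emission); re-replication scored as increased nuclei with elevated intensity.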
# D(1A) dopamine receptor (Homo sapiens), sequence (P21728 whole entry, looked up): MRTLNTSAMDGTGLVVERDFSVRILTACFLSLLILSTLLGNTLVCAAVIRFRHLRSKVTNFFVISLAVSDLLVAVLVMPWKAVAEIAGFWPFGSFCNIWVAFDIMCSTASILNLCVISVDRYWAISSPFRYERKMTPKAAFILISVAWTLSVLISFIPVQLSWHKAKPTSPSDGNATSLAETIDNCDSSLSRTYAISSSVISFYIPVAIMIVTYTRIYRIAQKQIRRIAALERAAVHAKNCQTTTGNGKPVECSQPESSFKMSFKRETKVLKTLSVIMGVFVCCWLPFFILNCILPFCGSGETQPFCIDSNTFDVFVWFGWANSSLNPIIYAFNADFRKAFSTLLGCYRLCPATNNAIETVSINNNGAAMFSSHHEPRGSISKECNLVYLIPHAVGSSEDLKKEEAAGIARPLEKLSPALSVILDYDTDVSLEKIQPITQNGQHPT
# ATP-dependent 6-phosphofructokinase (Trypanosoma brucei brucei), sequence (O15648 whole entry, looked up): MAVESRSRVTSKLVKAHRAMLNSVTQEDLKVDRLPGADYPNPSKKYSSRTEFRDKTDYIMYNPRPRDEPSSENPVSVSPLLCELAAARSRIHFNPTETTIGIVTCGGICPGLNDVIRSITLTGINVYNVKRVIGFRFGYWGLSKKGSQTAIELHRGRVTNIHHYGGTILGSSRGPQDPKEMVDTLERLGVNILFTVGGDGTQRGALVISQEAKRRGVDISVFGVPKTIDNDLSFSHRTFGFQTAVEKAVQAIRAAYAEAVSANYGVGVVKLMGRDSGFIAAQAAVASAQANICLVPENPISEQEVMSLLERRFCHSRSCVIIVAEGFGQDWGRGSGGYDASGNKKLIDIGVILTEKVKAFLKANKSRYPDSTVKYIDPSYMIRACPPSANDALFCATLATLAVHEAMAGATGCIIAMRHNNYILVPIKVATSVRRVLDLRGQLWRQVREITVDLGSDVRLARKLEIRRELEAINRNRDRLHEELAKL
# Ubiquitin carboxyl-terminal hydrolase 1 (Homo sapiens), sequence (O94782 whole entry, looked up): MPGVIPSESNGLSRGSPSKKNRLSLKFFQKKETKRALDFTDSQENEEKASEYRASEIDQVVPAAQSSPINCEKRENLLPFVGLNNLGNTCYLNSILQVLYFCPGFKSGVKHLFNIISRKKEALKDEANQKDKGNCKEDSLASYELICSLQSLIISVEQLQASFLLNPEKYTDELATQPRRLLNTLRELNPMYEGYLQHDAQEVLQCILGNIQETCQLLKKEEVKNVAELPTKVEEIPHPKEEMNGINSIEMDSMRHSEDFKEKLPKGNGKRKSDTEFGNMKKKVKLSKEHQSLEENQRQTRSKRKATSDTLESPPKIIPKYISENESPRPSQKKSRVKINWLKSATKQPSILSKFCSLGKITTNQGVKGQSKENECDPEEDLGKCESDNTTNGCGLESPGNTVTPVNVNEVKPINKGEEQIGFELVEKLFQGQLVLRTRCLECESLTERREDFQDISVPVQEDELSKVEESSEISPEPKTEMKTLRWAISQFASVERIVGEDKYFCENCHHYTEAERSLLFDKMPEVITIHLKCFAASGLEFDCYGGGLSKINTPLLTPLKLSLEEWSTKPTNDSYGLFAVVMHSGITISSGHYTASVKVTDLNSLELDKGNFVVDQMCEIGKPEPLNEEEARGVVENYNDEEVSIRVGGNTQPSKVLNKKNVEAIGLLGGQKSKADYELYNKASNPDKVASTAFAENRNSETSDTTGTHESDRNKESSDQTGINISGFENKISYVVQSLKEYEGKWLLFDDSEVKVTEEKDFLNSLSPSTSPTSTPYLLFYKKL
# DNA dC->dU-editing enzyme APOBEC-3G (Homo sapiens), sequence (Q9HC16 whole entry, looked up): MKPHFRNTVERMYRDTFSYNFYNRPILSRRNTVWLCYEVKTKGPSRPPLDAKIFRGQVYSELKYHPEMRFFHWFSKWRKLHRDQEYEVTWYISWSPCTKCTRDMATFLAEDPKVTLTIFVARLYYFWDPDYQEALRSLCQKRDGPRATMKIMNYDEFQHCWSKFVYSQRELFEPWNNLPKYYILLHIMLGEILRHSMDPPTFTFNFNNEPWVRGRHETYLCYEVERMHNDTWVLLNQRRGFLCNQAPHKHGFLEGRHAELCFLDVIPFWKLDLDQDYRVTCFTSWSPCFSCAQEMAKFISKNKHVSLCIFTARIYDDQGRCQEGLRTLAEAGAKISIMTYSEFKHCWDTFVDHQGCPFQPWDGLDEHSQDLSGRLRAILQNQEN
# Methanococcus maripaludis chaperonin (MmCpn), sequence (Q6LX38 1-543): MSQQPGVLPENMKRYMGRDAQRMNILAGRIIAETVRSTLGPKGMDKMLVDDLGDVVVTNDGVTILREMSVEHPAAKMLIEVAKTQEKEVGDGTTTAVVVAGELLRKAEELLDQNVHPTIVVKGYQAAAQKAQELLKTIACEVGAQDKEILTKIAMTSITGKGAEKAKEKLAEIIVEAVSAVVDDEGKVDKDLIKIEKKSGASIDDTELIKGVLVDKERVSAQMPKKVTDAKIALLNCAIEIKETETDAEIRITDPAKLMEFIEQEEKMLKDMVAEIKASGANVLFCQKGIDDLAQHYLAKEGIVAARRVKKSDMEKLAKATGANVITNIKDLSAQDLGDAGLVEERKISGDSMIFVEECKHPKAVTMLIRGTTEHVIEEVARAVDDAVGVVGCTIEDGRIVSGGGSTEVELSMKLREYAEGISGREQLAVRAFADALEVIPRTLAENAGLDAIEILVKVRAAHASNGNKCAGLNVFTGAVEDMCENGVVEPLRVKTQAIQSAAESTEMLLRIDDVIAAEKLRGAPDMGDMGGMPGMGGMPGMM
# phosphoglycerate mutase (Leishmania major), sequence (Q4Q090 1-553): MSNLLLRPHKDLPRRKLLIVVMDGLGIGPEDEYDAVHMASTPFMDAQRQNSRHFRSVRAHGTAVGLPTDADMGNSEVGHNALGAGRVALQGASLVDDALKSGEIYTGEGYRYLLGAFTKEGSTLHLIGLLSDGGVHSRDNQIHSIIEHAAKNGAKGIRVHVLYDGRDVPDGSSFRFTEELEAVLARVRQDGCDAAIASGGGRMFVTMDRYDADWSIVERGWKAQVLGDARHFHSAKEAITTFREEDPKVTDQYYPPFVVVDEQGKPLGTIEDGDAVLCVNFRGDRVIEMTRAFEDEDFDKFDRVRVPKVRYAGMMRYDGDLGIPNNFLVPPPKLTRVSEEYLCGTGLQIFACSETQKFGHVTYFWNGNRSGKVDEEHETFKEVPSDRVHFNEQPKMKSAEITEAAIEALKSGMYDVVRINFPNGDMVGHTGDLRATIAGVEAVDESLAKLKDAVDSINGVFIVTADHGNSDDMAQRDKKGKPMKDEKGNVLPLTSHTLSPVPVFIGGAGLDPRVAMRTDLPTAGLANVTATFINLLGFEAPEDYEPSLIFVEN
# Phosphoglycerate kinase, glycosomal (Trypanosoma brucei brucei), sequence (P07378 whole entry, looked up): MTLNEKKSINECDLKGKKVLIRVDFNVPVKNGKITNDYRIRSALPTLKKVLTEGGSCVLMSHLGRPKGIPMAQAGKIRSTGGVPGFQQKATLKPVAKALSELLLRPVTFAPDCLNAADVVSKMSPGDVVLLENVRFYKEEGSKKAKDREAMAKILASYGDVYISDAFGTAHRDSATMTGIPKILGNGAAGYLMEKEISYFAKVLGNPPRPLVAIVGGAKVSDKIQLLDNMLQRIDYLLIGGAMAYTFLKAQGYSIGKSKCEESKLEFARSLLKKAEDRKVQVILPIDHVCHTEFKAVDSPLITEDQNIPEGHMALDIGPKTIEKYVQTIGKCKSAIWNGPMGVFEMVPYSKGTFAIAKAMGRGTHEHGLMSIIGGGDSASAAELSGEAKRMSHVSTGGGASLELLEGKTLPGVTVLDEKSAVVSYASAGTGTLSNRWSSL
# Peptidyl-prolyl cis-trans isomerase NIMA-interacting 1 (Homo sapiens), sequence (Q13526 whole entry, looked up): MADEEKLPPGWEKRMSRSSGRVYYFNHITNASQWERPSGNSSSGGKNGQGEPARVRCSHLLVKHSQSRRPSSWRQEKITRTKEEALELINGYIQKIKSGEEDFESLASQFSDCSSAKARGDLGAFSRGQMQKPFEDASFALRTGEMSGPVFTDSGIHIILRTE
# Galactokinase (Homo sapiens), sequence (P51570 whole entry, looked up): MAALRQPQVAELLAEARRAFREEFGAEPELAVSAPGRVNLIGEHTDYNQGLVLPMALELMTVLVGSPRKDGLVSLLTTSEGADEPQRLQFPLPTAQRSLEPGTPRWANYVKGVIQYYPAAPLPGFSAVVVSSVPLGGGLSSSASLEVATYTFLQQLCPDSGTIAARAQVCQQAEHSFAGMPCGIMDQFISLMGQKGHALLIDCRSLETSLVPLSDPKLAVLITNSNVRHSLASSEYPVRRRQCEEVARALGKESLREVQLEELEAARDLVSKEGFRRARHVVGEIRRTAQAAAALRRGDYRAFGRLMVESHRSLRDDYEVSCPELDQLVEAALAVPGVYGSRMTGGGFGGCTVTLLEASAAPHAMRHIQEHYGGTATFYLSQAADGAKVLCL
# Thyrotropin receptor (Homo sapiens), sequence (P16473 whole entry, looked up): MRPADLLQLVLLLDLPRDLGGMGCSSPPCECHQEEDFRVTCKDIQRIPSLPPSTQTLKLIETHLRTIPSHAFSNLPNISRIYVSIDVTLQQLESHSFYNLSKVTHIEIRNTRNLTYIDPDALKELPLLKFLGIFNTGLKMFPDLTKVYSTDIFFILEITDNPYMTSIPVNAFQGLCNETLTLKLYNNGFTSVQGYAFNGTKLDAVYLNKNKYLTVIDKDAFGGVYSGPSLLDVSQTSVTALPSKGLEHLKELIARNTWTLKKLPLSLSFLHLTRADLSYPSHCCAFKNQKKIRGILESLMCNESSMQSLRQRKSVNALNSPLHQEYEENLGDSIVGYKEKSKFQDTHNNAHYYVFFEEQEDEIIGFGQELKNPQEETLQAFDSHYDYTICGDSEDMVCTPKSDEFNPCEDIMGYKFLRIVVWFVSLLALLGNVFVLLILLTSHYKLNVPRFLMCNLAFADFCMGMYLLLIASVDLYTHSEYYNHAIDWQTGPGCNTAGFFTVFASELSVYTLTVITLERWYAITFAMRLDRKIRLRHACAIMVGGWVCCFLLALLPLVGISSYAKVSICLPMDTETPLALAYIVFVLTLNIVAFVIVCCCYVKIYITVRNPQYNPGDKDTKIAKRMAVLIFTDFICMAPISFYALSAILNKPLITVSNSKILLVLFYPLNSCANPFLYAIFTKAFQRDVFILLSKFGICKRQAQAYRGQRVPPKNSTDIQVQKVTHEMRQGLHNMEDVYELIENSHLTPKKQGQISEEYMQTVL
compound,measurement,setting,value
C[C@H]1O[C@@H](n2cc(F)c(=O)[nH]c2=O)[C@H](O)[C@H]1O,outcome,[1],inactive
same,outcome,[2],inactive
same,outcome,[3],inactive
same,outcome,[4],inactive
same,outcome,[5],inactive
same,outcome,[6],inactive
same,outcome,[7],inactive
same,outcome,[8],inactive
same,outcome,[9],inactive
same,Potency,[10],inactive
same,outcome,[11],inactive
same,Potency,[12],inactive
C=CCc1cccc(C=NNC(=O)CN2CCN(Cc3ccccc3)CC2)c1O,outcome,[1],inactive
same,outcome,[2],inactive
same,outcome,[3],inactive
same,outcome,[4],inactive
same,outcome,[6],inactive
same,outcome,[7],inactive
same,outcome,[8],inactive
same,outcome,[9],inactive
same,Potency,[12],3.55 µM (active)
CN(C)CCN(Cc1ccc(Cl)cc1)c1ccccn1,Potency,[10],inactive
N#Cc1c(N(CC(=O)O)CC(=O)O)sc(C(=O)O)c1CC(=O)O,outcome,[13],inactive
same,Potency,[10],inactive
CN[C@H]1[C@@H](O[C@@H]2[C@H](O[C@@H]3[C@@H](O)[C@@H](O)[C@@H](N=C(N)N)[C@@H](O)[C@@H]3N=C(N)N)O[C@H](C)[C@@]2(O)C=O)O[C@@H](CO)[C@@H](O)[C@H]1O,Potency,[10],inactive
NS(=O)(=O)c1cc(Cl)c(Cl)c(S(N)(=O)=O)c1,outcome,[13],inactive
same,Potency,[10],inactive
O=c1cc(-c2ccc(O)c(O)c2)oc2cc(O)cc(O)c12,outcome,[14],inactive
Cc1cc2nc3c(=O)[nH]c(=O)nc-3n(CC(O)C(O)C(O)CO)c2cc1C (stereo not drawn),Potency,[10],31.6 µM (active)
COc1c(C)c2c(c(O)c1CC=C(C)CCC(=O)OCCN1CCOCC1)C(=O)OC2,outcome,[13],inactive
same,Potency,[10],inactive
CN1CCN2c3ncccc3Cc3ccccc3C2C1 (stereo not drawn),outcome,[13],inactive
same,Potency,[10],inactive
same,outcome,[14],inactive
CCCCC[C@H](O)C=C[C@H]1[C@H](O)CC(=O)[C@H]1CCCCCCC(=O)O,Potency,[10],inactive
same,outcome,[14],inactive
CCNC(=O)[C@H]1O[C@@H](n2cnc3c(N)nc(NCCc4ccc(CCC(=O)O)cc4)nc32)[C@H](O)[C@H]1O,outcome,[15],inactive
same,outcome,[16],inactive
same,activation,[17],0.188%
same,outcome,[18],inactive
same,outcome,[19],inactive
CC(NCCc1ccc(O)cc1)C(O)c1ccc(O)cc1 (stereo not drawn),Potency,[10],inactive
CC1(C)OC2CC3C4CC(F)C5=CC(=O)C=CC5(C)C4C(O)CC3(C)[C@]2(C(=O)CO)O1 (stereo partly drawn),Potency,[10],inactive
